For eight compounds, composite z-score results are on record in PubChem BioAssay.

Concanavalin-A (Canavalia ensiformis), sequence (P02866 whole entry, looked up): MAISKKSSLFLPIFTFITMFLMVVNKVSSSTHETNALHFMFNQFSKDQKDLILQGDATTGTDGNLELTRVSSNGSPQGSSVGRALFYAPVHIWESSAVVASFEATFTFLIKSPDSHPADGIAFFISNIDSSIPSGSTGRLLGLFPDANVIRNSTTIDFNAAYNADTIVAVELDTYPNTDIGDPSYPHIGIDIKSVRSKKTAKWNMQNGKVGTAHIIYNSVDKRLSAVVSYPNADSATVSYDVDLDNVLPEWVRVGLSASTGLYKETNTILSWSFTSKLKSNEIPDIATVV

This assay has as its target Concanavalin-A (Canavalia ensiformis) (UniProt P02866). Briefly: ConA small-molecule binders, primary screen, artefact control for SMM control protein annotation, biochemical, small-molecule microarray, Alexa647 label, 635 nm (AID 1127).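 Note: z combines 667 nm emission intensity with signal-to-noise across three replicate slides.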 As to conditions: ConA-A647 binding fluorescence, higher = more signal.
Compound `O=C1C=C(c2ccccc2)C(=O)c2ccc([C@H]3Oc4ccccc4S(=O)(=O)N4CCC[C@@H]34)cc21` came in with a composite z-score of -0.388.
In the case of `Cc1ccc(S[C@]2(C(=O)NCC(F)(F)F)CC(=O)N(C3CCCCC3)[C@@H]2c2ccc(CO)cc2I)cc1`, the composite z-score amounted to 0.955.
The same measure for `COc1ccc(C#Cc2ccc3c(c2)[C@]2(C(=O)N3)[C@H](c3ccc(O)cc3)N3[C@H](c4ccccc4)[C@H](c4ccccc4)OC(=O)[C@H]3[C@@H]2C(=O)O)cc1`: 0.868.
The same measure for `COC(=O)[C@@]1(Cc2ccc(OC)cc2)[C@@H]2C(=CC(=O)[C@H]2CC(=O)C(=O)N(C)C)CN1C(=O)c1ccccc1`: 1.11; for `CCOC(=O)c1ccc(NC(=O)O[C@H]2[C@H](OC(=O)Nc3ccc4c(c3)OCO4)[C@H](OC(=O)Nc3ccc4c(c3)OCO4)[C@@H](OC)O[C@@H]2CO)cc1`: 1.18.
Then `C=CCN1Cc2ccccc2[C@H]2OC(c3ccc(OCCCO)cc3)=N[C@@]2(CC=C)C1=O`, with 0.85; and `CN(C)CCCNC(=O)[C@@]1(C)c2ccccc2C(=O)N(Cc2ccccc2)[C@H]1c1ccc(CO)cc1`, with -0.371.
Consider `CCCCCCCCCCC(O)C1C=CC2C(=O)N(C)C(=O)C2N1NC(=O)OC(C)(C)C` (stereo not drawn), for which the composite z-score amounted to 1.12.
